Hits are enriched below; roughly 21% of the tested compounds scored in any of these assays.
VP16 counter: inhibits Gal4-VP16 luciferase reporter, ROR gamma counter-screen | Drosophila S2 Gal4-VP16 UAS-luciferase, luminescence, 20 h | Potency, µM (doses to about 53.6 µM), for the others: top-dose activity, negative = inhibition, usual class: inhibitors | 3.5% of 310,000 active;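 note: Gal4-VP16 expression switched on by copper sulfate through the metallothionein promoter; potency is the fitted concentration of half-maximal effect; nearly all actives have a fitted effect of over 50% in size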
TDP1 cell noCPT: qHTS for Inhibitors of human tyrosyl-DNA phosphodiesterase 1 (TDP1): qHTS in cells in absence of CPT; DT40 Tdp1-/- hTDP1 cells, no CPT, ATP luminescence, 48 h; Potency, µM (highest dose often 46.2 µM), without a hit: at the highest dose activity change, negative = growth inhibition, actives largely listed as inhibitors; 15% of 420,000 active; AID 686978, 2013; note: potency is the fitted concentration of half-maximal effect; nearly all actives have a fitted effect of over 55% in size
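Luminescent ATP content (CellTiter-Glo) served as the growth readout. Knockout chicken DT40 cells expressing human TDP1 were exposed to compounds without camptothecin for a minimum 48 hr at 37 °C.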
RORg inh: blocks mouse ROR gamma transcriptional activity; P51450; Drosophila S2 Gal4-RORgamma UAS-luciferase reporter, 20 h; Potency, µM (highest dose often 53.6 µM), without a hit: top-dose activity change, negative = inhibition, hits mostly inhibitors; 5.4% of 310,000 active; note: potency is the fitted concentration of half-maximal effect; nearly all actives have a fitted effect of over 60% in size
Target sequence (P51450 whole entry, looked up, the tested form may be a part): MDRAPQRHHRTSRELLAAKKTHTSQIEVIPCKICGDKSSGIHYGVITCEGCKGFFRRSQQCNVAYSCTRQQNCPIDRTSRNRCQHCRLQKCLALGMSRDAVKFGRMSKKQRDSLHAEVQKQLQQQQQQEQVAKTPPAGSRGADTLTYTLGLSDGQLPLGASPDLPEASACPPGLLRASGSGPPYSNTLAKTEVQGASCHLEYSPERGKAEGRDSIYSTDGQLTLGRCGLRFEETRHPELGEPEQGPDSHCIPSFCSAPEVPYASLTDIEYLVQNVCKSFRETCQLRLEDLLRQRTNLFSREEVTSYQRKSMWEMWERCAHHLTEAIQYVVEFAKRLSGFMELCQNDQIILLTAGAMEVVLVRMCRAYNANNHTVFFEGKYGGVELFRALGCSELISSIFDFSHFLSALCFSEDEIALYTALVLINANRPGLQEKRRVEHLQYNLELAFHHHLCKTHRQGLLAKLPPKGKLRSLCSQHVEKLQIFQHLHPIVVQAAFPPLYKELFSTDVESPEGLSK
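Luciferase reporter read in Schneider cells carrying Gal4-RORγ (mouse) and UAS-Photinus luciferase; cells given compound 1 h before 700 uM copper sulfate induction, then incubated 20 h at ambient temperature.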
TDP1 cell CPT: DT40-hTDP1 cell growth loss with CPT; 12% of 420,000 active; chicken DT40 Tdp1-/-;hTDP1 cells + 20 nM CPT, ATP luminescence, 48 h; AID 686979; Potency, µM (titrated, usually from 46.2 µM), without a hit: at the top dose activity change, negative = growth inhibition, usual class: inhibitors; note: potency is the fitted concentration of half-maximal effect; nearly all actives have a fitted effect of over 55% in size
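Cell growth measured by CellTiter-Glo luminescence after a minimum 48 h, 37 C compound exposure with 20 nM CPT in Tdp1-knockout DT40 cells stably expressing hTDP1, seeded 400/well; qHTS titration format.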
ELG1 DNA repair: inhibitors of ELG1-dependent DNA repair in HEK293T cells; HEK293T ELG1-luciferase reporter, luminescence, 16 h; DNA damage induced by 5-fluorouridine; Potency, µM (highest dose often 46.1 µM), for inactives: at the highest dose activity change, negative = inhibition, most hits filed as inhibitors; 2.3% of 330,000 active; AID 504467; note: potency is the fitted concentration of half-maximal effect; nearly all actives have a fitted effect of over 55% in size
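Cells (2,000 per well) received 5-fluorouridine plus test compound or DMSO and were incubated 16 hr at 37 °C, 5% CO2. Luciferase activity was read by luminescence 30 min after ONE-Glo addition; signal suppression marked inhibition of damage-induced ELG1 function.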
IL1B secr inh: blocks inflammasome-driven IL-1 beta release; THP-1 LPS/ATP IL-1B secretion, AlphaLISA, 16 h; active compounds read low; activity change, % at 57.5 µM; 4.7% of 360,000 active; in the data active = activity change below about -50%; inconclusive = mostly about -30% to -49%
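THP-1 cells pretreated 1 hr with compounds (up to 57.5 uM final), then stimulated with LPS (250 ng/mL final) plus ATP (1.25 mM final); secreted IL-1B measured by AlphaLISA after 16 hr, decreased signal indicating inhibition.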
The depositor's hits bear a star. Unless noted, calls come from the whole dose curve; as a rule, active = well fitted curve in the direction sought with a large enough effect; inconclusive = small, poorly fitted or top-dose-only effect, or another doubt; inactive = no such curve, though single readings can be large; an effect the other way counts as inactive or inconclusive. % is set by controls: 0 for no effect and ±100 for the full control effect.

Cc1ccc2c(c1)C(c1ccccc1)N(C(=O)c1ccc(Br)o1)CC(=O)N2 (stereo not drawn) was read as VP16 counter 6%, TDP1 cell noCPT 21µM*, RORg inh -10%, TDP1 cell CPT 21µM*, ELG1 DNA repair inconclusive and IL1B secr inh -11.
For COc1ccc(CCNc2nc3cc(OC)c(OC)cc3c3nc(-c4cccnc4)nn23)cc1OC the results were TDP1 cell noCPT -9% and TDP1 cell CPT -16%.
`Cc1cc(C(=O)CSc2nnc(-c3cccc(F)c3)n2N)c(C)n1Cc1ccc2c(c1)OCO2` gave VP16 counter inconclusive, TDP1 cell noCPT 23µM*, RORg inh 40%, TDP1 cell CPT 15µM*, ELG1 DNA repair inconclusive and IL1B secr inh inconclusive.
CC(=O)c1c(C)[nH]c(-c2ccccc2)c1C was read as VP16 counter inconclusive, TDP1 cell noCPT -12%, RORg inh -20%, TDP1 cell CPT 3%, ELG1 DNA repair 15% and IL1B secr inh -1.
For CCCC(=O)NC(=S)Nc1c(C)cc(Br)cc1C the results were TDP1 cell noCPT 16µM*, TDP1 cell CPT inconclusive and IL1B secr inh 73.
`Cn1c(=O)c2c(nc(NCC3CCCO3)n2Cc2cccc(Br)c2)n(C)c1=O` (stereo not drawn) gave VP16 counter 0%, TDP1 cell noCPT 15µM*, RORg inh 6%, TDP1 cell CPT inconclusive, ELG1 DNA repair inconclusive and IL1B secr inh 0.
`Cc1cc(I)ccc1Nc1nc(NCCN2CCOCC2)nc(N2CCOCC2)n1` gave TDP1 cell noCPT 5.6µM* and TDP1 cell CPT 3.2µM*.
`COc1ccc(N2C(=O)CC(C#N)=C2N)cc1` gave VP16 counter 3%, TDP1 cell noCPT 0%, RORg inh inconclusive, TDP1 cell CPT 11%, ELG1 DNA repair 1% and IL1B secr inh 14.
For Cc1ccc(S(=O)(=O)NCc2csc(C)n2)cc1 the results were VP16 counter -3%, TDP1 cell noCPT -9%, RORg inh 22%, TDP1 cell CPT 6%, ELG1 DNA repair 0% and IL1B secr inh 0.
Screening Cc1ccc(Cc2c(-c3cccc(Br)c3)nc3ccc(Cl)cn23)cc1 returned TDP1 cell noCPT 18µM*, TDP1 cell CPT inconclusive and IL1B secr inh 18.
`O=c1c2ccccc2nc(/C=C/c2ccc(Br)cc2)n1CCCO` gave VP16 counter 12%, TDP1 cell noCPT 21µM*, RORg inh 43%, TDP1 cell CPT 23µM*, ELG1 DNA repair -5% and IL1B secr inh inconclusive.
CC1(C)Cc2c(c(N3CCOCC3)nc3sc4c(NN)ncnc4c23)CS1 was read as VP16 counter 7.1µM*, TDP1 cell noCPT inconclusive, RORg inh 7.9µM*, TDP1 cell CPT inconclusive, ELG1 DNA repair inconclusive and IL1B secr inh 64.
For CC(C)N(Cc1ccccc1)C(=O)CN1C(=O)NC2(CCCCCC2)C1=O the results were TDP1 cell noCPT -39%, TDP1 cell CPT -21%, ELG1 DNA repair -2% and IL1B secr inh 7.
`COc1ccc(OC)c(C=Cc2ccc([N+](=O)[O-])cc2)c1` gave TDP1 cell noCPT inconclusive, TDP1 cell CPT -12% and IL1B secr inh -16.
CC(NC(=O)C1(C)CC1(Br)Br)C(C)(C)C (stereo not drawn) was read as VP16 counter 6%, TDP1 cell noCPT -11%, RORg inh 7%, TDP1 cell CPT -3%, ELG1 DNA repair -3% and IL1B secr inh 25.

Assay outcomes as filed in PubChem BioAssay.
